The source of these data is PubChem BioAssay (EPA / NIEHS).

Activity calls are given as the source filed them. How the source made its calls: active means hit-call score of the fitted dose curve at least 0.9, where 1 is the maximum; inactive means score below 0.9.

This test can be described thus: ATG_DR4_LXR_CIS: Attagene CIS-FACTORIAL HepG2 Assay for human Liver X Receptor (LXR), DR4 submotif (AID 2282929). To be noted: HepG2 Attagene DR4 cis-reporter, mRNA transcription; actives raise or lower the signal. How it is done: ATG_CIS is a cell-based, multiplexed-readout assay that uses HepG2, a human liver cell line, with measurements taken at 24 hours after chemical dosing in a 24-well plate.ATG_DR4_LXR_CIS is one of 52 assay component(s) measured or calculated from the ATG_CIS assay. It is designed to make measurements of mRNA induction, a form of inducible reporter, as detected with fluorescence intensity signals by Reverse transcription polymerase chain reaction (RT-PCR) and Capillary electrophoresis technology.Data from the assay component ATG_DR4_LXR_CIS was analyzed into 1 assay endpoint. This assay endpoint, ATG_DR4_LXR_CIS, was analyzed with bidirectional fitting relative to DMSO as the negative control and baseline of activity. Using a type of inducible reporter, measures of mRNA for gain or loss-of-signal activity can be used to understand the reporter gene at the transcription factor-level as they relate to the gene NR1H2 and NR1H3. Furthermore, this assay endpoint can be referred to as a primary readout, because this assay has produced multiple assay endpoints where this one serves a reporter gene function. To generalize the intended target to other relatable targets, this assay endpoint is annotated to the nuclear receptor intended target family, where the subfamily is non-steroidal.
Human liver HepG2 cells are transiently transfected with multiple reporter transcription units (MRTUs) in 6-well plates using FuGene 6 reagent (Roche; 3 ml FuGene/1 mg DNA). The MRTU constructs are regulated by a cis-regulating element (promoter). […] A major difference between the CIS and TRANS system is that in CIS activities of endogenous TFs are measured, whereas the TRANS assay evaluates changes in activities of exogenous, chimeric NR-Gal4 proteins. […] At the end of 24 hour incubation, total RNA was isolated using TriZol reagent (Invitrogen). The isolated RNA is then reverse-transcribed using oligo(dT) primer and Mo-MLV reverse transcriptase (Invitrogen) with DNAse I (Ambion) treatment for 30 min. The one-tenth of the produced cDNA was amplified by PCR using Taq DNA polymerase (Invitrogen) and two reporter sequence-specific primers. The PCR products were fluorescently labeled by primer extension with 6-arboxyfluorescein (6-FAM) 5'-labeled reporter sequence-specific primer (2 min at 95 C, 20 s at 68 C and 10 min at 72 C) and these products were digested with 5U of HpaI (New England Biolabs) for 2h at 37 C. The fragments were purified using Qiaquick PCR columns (Qiagen), analyzed on an ABI 3130xL genetic analyzer (Applied Biosystems) with peak positions identified by using a set of X-rhodamine (ROX)-labeled MapMarker1000 molecular weight standards (BioVentures). The raw capillary electrophoresis data was processed using Attagraph software (Attagene).
For the molecule `OC1CCCCCCCCCCC1`, the AC50 (in general, the concentration at which the activity in the assay is half-maximal) was 40.5 µM (active).
Still for that read-out and setting: with `CCCCCCCCCCCSCC(=O)O` the figure was 48.8 µM (active).
Consider `NC(=O)N=NC(N)=O`, for which the molecule was classed as inactive.
The same measure, in the same setting: the same measure for `O=c1c2ccccc2oc2ccccc12`: “inactive”; for `NNC(=O)c1cccc(C(=O)NN)c1`: “inactive”.
On to `Cc1cc(C)c(C)cc1C`, for which the result was inactive.
`C=CC(C)(C)C`: the outcome was inactive.
Consider `O=Nc1ccc(O)cc1`, for which the molecule was classed as inactive.
Same read-out and setting: the same measure for `CC(=O)c1ccc2c(c1)CCCC2`: “inactive”.
In the case of `CC(C)CCCCCOC(=O)CCS`, the call was inactive.
The same measure, in the same setting: the same measure for `CCN(CCC#N)c1ccc(N=Nc2c(Cl)cc([N+](=O)[O-])cc2Cl)cc1`: “inactive”.
On to `O=C(O)C(c1ccc(Cl)cc1)c1ccc(Cl)cc1`, for which the result was inactive.
For the molecule `C=CCCCCCCCCC(=O)OCCCC`, the result was inactive.
On the same count and under the same terms, the same measure for `O=c1[nH]c(=O)c2[nH]c(=O)[nH]c2[nH]1`: “inactive”.
With `C[Si](C)O[Si](C)(C)O[Si](C)(C)O[Si](C)C`, the outcome was inactive.
Regarding `Cc1ccc(C(C)c2ccc(C)c(C)c2)cc1C`, the half-maximal activity concentration (AC50) is 117 µM (active).
In the case of `CC(C)(c1cc(Br)c(OCCO)c(Br)c1)c1cc(Br)c(OCCO)c(Br)c1`, the AC50 is 15.6 µM (active).
Consider `Cc1ccc(N/N=c2\c(=O)cc/c(=N/Nc3ccc(S(=O)(=O)O)cc3)c2=O)c(C)c1`, for which the result was inactive.
For the molecule `O=S(=O)(O)CC(O)CCl` (stereo not given), the molecule was called inactive.
Take `CCC(C)C=O` (stereo not given): the result was inactive.
As for `CCCCCCCCCCOS(=O)(=O)O`, the AC50 is 67 µM (active).
Consider `COCC(C)N` (stereo not given), for which the molecule was classed as inactive.
Turning to `O=C1CC2CC1C1CCCC21` (stereo not given), the molecule was classed as inactive.
Same read-out and setting: the same measure for `CC(=O)OCc1ccco1`: “inactive”; for `C=CCOc1c(Br)cc(Br)cc1Br`: “inactive”; for `N#[N+]c1ccc2c(S(=O)(=O)[O-])cccc2c1O`: “inactive”.
In the case of `CCCCCC(C)O` (stereo not given), the call was inactive.
For `O=C(Nc1cccc(C(F)(F)F)c1)c1cc(Br)cc(Br)c1O`, the AC50 is 38.3 µM (active).
On to `CCCCCCCC/C=C\CCCCCCCC(=O)OCCO`, for which the AC50 is 50 µM (active).
`CC(=O)[C@H]1[C@H](C#N)C[C@H]2[C@@H]3CC=C4C[C@@H](O)CC[C@]4(C)[C@H]3CC[C@@]21C`: the call was inactive.
Regarding `COC(=O)c1ccc2cc(C(=O)OC)ccc2c1`, the call was inactive.
In the case of `CCOc1nc(F)cc2nc(S(=O)(=O)Nc3c(Cl)cccc3C(=O)OC)nn12`, the molecule was called inactive.
Take `OCCN(CCO)c1ccccc1`: the result was inactive.
As for `CC(C)=CCCC(C)C=O` (stereo not given), the result was inactive.
As to `CCCCCCCCCCCCCCCC[N+](C)(C)CC`, the AC50 is 9.13 µM (active).
Regarding `C/C=C\C/C=C/CCCCCCCCOC(C)=O`, the AC50 was 122 µM (active).
With `OC1CCCC1`, the molecule was classed as inactive.
Same read-out and setting: the same measure for `CCCc1ccc(OC)cc1`: “inactive”.
As to `C1=CCCC1`, the molecule was classed as inactive.
Regarding `CCCCCCCOC(=O)CCC`, the molecule was called inactive.
